The values that follow come from the OligoGym collection.
Note: reference of the scale not given here.

One experiment concerns the target ZNF548. In words: pooled miR-30 sensor sort-seq; sequence = guide strand. To be noted: shRNA.
For the sequence TGTCTCACTAGGGTGGACCTTC, the sensor-assay potency score (higher = more potent) was -0.0557.

With ATTCATAAGACCTTTCTCCTGT, the sensor-assay potency score (higher = more potent) is 0.892.

With TTCTCTGTCCTCTGTGTCCCTG, the sensor-assay potency score (higher = more potent) is -0.777.

TTGTAACCTCTGACACTCCTAC came in with a sensor-assay potency score (higher = more potent) of -0.158.

ATTTGTAATCATTTTGTCCAGT yielded a sensor-assay potency score (higher = more potent) of -0.192.

TCAACAAATGAATAGCTGCAGG yielded a sensor-assay potency score (higher = more potent) of -0.782.

For TGTCTAACAAATGTGGAGCTGT, the sensor-assay potency score (higher = more potent) worked out at 0.213.

For the next experiment, the target named is ZNF550. Described as above. To be noted: shRNA.
On to TTGAGCTCTGGCTAAAGGCTTT, for which the sensor-assay potency score (higher = more potent) is -0.685.

The sequence TTCATGGAGAACATCTGCTGAT yielded a sensor-assay potency score (higher = more potent) of 0.0411.

TTTACCTTTCTGCATTTCCAAA registered a sensor-assay potency score (higher = more potent) of -1.66.

Take TCTGTCACCTAGTGAAACCAGA: the sensor-assay potency score (higher = more potent) was -0.609.

Sequence TTTCATTCCAGTGTGAACCCTC came in with a sensor-assay potency score (higher = more potent) of 0.423.

For ATGAGTTCTGAGCTGCATCTGA, the sensor-assay potency score (higher = more potent) is -0.453.

For ATTCATGGAGAACATCTGCTGA, the sensor-assay potency score (higher = more potent) was -0.38.

The sequence TGCTGCATGAGGTACGACCTGC had a sensor-assay potency score (higher = more potent) of -0.586.

In turn, TTGAGGTTGAAGATTCCAGAGT yielded a sensor-assay potency score (higher = more potent) of -1.04.

As for TTGTGGAGGTCTGTCTCCGGTG, the sensor-assay potency score (higher = more potent) is -1.27.

TTCGACATTGACTACACTCATA: the sensor-assay potency score (higher = more potent) was -1.1.

Consider TGCTGTATGAGTTCTGAGCTGC, for which the sensor-assay potency score (higher = more potent) came to 0.178.
